This is a sample that favours compounds with a hit; in the whole collection about 2.7% have one here.
TrxR1 inh – qHTS Assay for Inhibitors of Mammalian Selenoprotein Thioredoxin Reductase 1 (TrxR1): qHTS; Thioredoxin reductase 1, cytoplasmic (Rattus norvegicus), O89049; 390,000 compounds, 1% hits; recombinant rTrxR1, NADPH fluorescence consumption, selenite substrate; AID 588453, 2011; Potency, µM (titrated, usually from 114 µM), without a hit: at the top dose activity change, negative = inhibition, actives largely listed as inhibitors; further: on the % scale 0 is the no-effect control and ±100 the full control effect; nearly all actives have a fitted effect of over 65% in size
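Rat TrxR1 (90 nM in the dispensed reagent) was pre-reduced with 400 uM NADPH for 5 min at room temperature, then incubated with compound for 15 min. After 400 uM selenite was added, NADPH fluorescence (Ex 340/Em 450 nm) was followed for 8 min.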
TrxR1 substrate – qHTS Assay for Substrates of Mammalian Selenoprotein Thioredoxin Reductase 1 (TrxR1): qHTS | Thioredoxin reductase 1, cytoplasmic (Rattus norvegicus), O89049 | purified TrxR1 substrate turnover, NADPH consumption readout | Potency, µM (doses to about 114 µM), without a hit: at the highest dose activity change, negative = substrate turnover | 390,000 compounds, 0.01% hits; further: on the % scale 0 is the no-effect control and ±100 the full control effect; nearly all actives have a fitted effect of over 50% in size
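Rat TrxR1, dispensed at 90 nM, was prereduced with 400 uM NADPH (final) for 5 min at ~22 deg C, then incubated with compound 15 min before 400 uM selenite. A first-read NADPH fluorescence drop versus no-compound background flagged substrates.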
HEK293 tox – qHTS of GLP-1 Receptor Inverse Agonists: Cytotox Screen; 410,000 compounds, 0.13% hits; HEK293 cAMP-luciferase reporter cells, luminescence, 24 h; Potency, µM (top dose mostly 38.3 µM), for inactives: at the highest dose activity change, negative = inhibition, actives largely listed as inhibitors;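 further: loss of luciferase light is scored as toxicity; on the % scale 0 is the no-effect control and ±100 the full control effect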
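1536-well qHTS counterscreen of the MLSMR; 200 cells/uL, 12 h pre-incubation, 23 nL cpd, 24 h at 37 deg C 5% CO2, luciferase detection reagent, 12 min RT, luminescence. Inhibition = undesired.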
mIDH1 inhibitor – qHTS for Inhibitors of mutant isocitrate dehydrogenase 1 (IDH1): qHTS; Isocitrate dehydrogenase [NADP] cytoplasmic (Homo sapiens), O75874; IDH1-R132H enzyme, NADPH consumption, diaphorase/resazurin fluorescence; Potency, µM (top dose mostly 76.6 µM), for inactives: at the top dose activity change, negative = inhibition, hits mostly inhibitors; 390,000 compounds, 0.093% hits; further: on the % scale 0 is the no-effect control and ±100 the full control effect; nearly all actives have a fitted effect of over 65% in size
Target sequence (O75874 whole entry R132H, stated change not applied): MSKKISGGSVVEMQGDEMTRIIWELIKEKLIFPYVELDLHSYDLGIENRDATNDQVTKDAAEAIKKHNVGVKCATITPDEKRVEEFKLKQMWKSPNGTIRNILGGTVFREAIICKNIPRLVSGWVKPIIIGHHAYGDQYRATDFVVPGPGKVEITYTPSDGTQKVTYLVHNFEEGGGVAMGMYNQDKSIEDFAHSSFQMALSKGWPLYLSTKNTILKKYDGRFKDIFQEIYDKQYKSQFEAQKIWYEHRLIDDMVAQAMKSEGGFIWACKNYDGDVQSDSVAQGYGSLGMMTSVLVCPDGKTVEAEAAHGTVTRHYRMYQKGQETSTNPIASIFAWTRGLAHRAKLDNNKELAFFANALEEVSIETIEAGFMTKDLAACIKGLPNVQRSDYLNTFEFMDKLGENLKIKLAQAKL
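IDH1-R132H (0.5 ug/mL) preincubated 30 min with compound, then NADPH (0.016 mM) and alpha-KG (2 mM) added; 80 min at RT, pH 7.5. Remaining NADPH coupled via diaphorase/resazurin to fluorescence (540/590 nm); concentration-response curves normalized to no-enzyme control.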
GLP1R ag – qHTS of GLP-1 Receptor Agonists | Glucagon-like peptide 1 receptor (Homo sapiens), P43220 | HEK293 GLP-1R CRE-luciferase, luminescence, 4-6 h; cells express a hypersensitive GLP-1R form | Potency, µM (titrated, usually from 45.6 µM), for the others: at the top dose activation, hits mostly activators | 380,000 compounds, 0.007% hits; further: % of control where 0% means no effect
GLP1R inv ag – qHTS of GLP-1 Receptor Inverse Agonists (Inhibition Mode) | HEK293 GLP-1R CRE-luciferase, luminescence, 24 h; GLP-1R form is constitutively active | Potency, µM (titrated, usually from 38.3 µM), for inactives: at the highest dose activity change, negative = inhibition, most hits filed as inhibitors | 410,000 compounds, 1.6% hits | Glucagon-like peptide 1 receptor (Homo sapiens), P43220; further: on the % scale 0 is the no-effect control and ±100 the full control effect; nearly all actives have a fitted effect of over 55% in size
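Luminescence readout: a drop in cAMP-driven luciferase signal flags inverse agonism at a constitutively active GLP-1R stably expressed in HEK293. Compound exposure lasted 24 hr at 37 deg C, 5% CO2.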
* marks the source's active call; other numbers are inactive results; u = inconclusive; x = not tested or not shown; [ ] = dose if it differs, or a comment. The call rests on the fitted dose curve; in most records, active means well fitted curve in the direction sought with a large enough effect; inconclusive means small, poorly fitted or top-dose-only effect, or another doubt; inactive means no such curve, though single readings can be large; an effect the other way counts as inactive or inconclusive. Potency means the concentration at half of the fitted maximal effect.

SMILES	TrxR1 inh	TrxR1 substrate	HEK293 tox	mIDH1 inhibitor	GLP1R ag	GLP1R inv ag
CCCCCCC(O)(c1ccc(OC)cc1)C(CN1CCOCC1)c1ccccc1 (configuration not stated)	-1%	-10%	u	3%	6%	u
C(=C1C=c2ccccc2=C1)c1ccc(N=Nc2ccc(C=C3C=c4ccccc4=C3)cc2)cc1	9%	-4%	x	x	x	x
CCCCNC(=O)c1nc(C2CCN(S(=O)(=O)c3ccc(S(C)(=O)=O)cc3)CC2)oc1-c1ccccc1	x	x	-11%	x	x	-7%
COc1ccc2oc(C(=O)OCC(=O)N(Cc3ccccc3)C(C)C)c(C)c2c1	-5%	13%	3%	2%	15%	11µM*
CCOc1ccc(NC(=O)CC2C(=O)N(c3ccc(C)cc3)C(=O)N2CCC2=CCCCC2)cc1 (configuration not stated)	11%	-8%	2%	11%	x	1%
Cc1ccc(CNC(=O)C(Cc2ccccc2)n2cccc2)cc1 (configuration not stated)	28%	0%	3%	8%	12%	u
O=C(NCc1ccccc1)c1cc2sccc2n1Cc1ccc(F)cc1	1%	-7%	3%	7%	-3%	10µM*
C1CCCCCC(NCCN2CCNCC2)CCCCC1	6%[57.1 µM]	8%[57.1 µM]	11µM*	1%	-3%	6.3µM*
CC1CCCCC1NCC(=O)Nc1ccccc1-c1ccccc1 (configuration not stated)	-18%	-8%	0%	5%	5%	4.5µM*
Cc1cnc2c3c(cc(Cl)c2c1)-c1ccccc1S(=O)(=O)N3	32µM*	8%	x	x	x	x
CCN(CC)C(=O)c1cc([N+](=O)[O-])cc2c1-c1ccc([N+](=O)[O-])cc1C2=C(C#N)C#N	25µM*	-4%	-11%	3%	4%	19%
CCN(CCO)C1CC(=O)N(c2ccccc2C)C1=O (configuration not stated)	50µM*	0%	-9%	0%	-2%	0%
CCOc1ccc(OCC)c(S(=O)(=O)NCCOC23CC4CC(CC(C4)C2)C3)c1	19%	14%	-13%	2%	0%	4µM*
CC(C)Cn1c(=O)c2ccccc2c2ccccc2c1=O	17%	5%	-7%	4%	8%	-6%
O=C(c1ccccc1)c1cc(Cl)ccc1N1C(=O)C=CC1=O	0.79µM*	7%	u	-5%	1%	u
CC(=O)c1ccc(NC(=O)Cn2cc(S(=O)(=O)Cc3ccccc3Cl)c3ccccc32)cc1	8%	-4%	-13%	-13%	x	0%
Oc1ccc(Cl)cc1CNc1cnc2ccccc2c1	4%	26%	-6%	16%	2%	10µM*
COc1ccccc1CNC(=O)CN1C(=O)CSc2ccc(S(=O)(=O)N(C)C)cc21	7%[57.1 µM]	-1%[57.1 µM]	-2%	-15%	x	-9%
COc1ccccc1NC(=O)c1nc(SCc2ccccc2F)ncc1Cl	15%[0.0914 µM]	-9%	x	x	x	x
CCOC(=O)c1[nH]c(C)c(/C(O)=C2\C(=O)C(=O)N(CCCN(CC)CC)C2c2cccnc2)c1C (configuration not stated)	0%	1%	-13%	1%	-5%	1%
Cc1ccc(NC(=O)N2CCCN(Cc3ccc(F)cc3)C2)cc1C	-3%	-1%	u	-4%	-12%	4µM*
COc1ccc(/C=N\Nc2ccc([N+](=O)[O-])cc2[N+](=O)[O-])c(C(=O)O)c1OC	50µM*	-19%	-24%	13%	-7%	0%
O=C(/C=C/c1ccc(Cl)cc1)N1CCOCC1	8%	-2%	-10%	-3%	9%	21%
CC(NC(=O)C(Cc1ccccc1)n1cccc1)c1ccccc1 (configuration not stated)	13%	-1%	2%	11%	6%	11µM*
COc1ccc(NC(=O)c2cnn(-c3ccccc3)c2C)cc1	28%	7%	-17%	8%	2%	7.9µM*
SMILES	TrxR1 inh	TrxR1 substrate	HEK293 tox	mIDH1 inhibitor	GLP1R ag	GLP1R inv ag
COc1ccc(C(=O)n2nc(-c3ccco3)nc2NCc2cccs2)cc1OC	u	-8%	-4%	1%	x	24%
Cc1sc(NC(=O)c2ccco2)c(C(c2cccnc2)N2CCN(C)CC2)c1C (configuration not stated)	u	12%[57.1 µM]	-14%	-4%	4%	-33%
FC(F)(F)c1ccc(C2[C@H]3CN(Cc4cccnc4)[C@H](c4ccccc4)C34CC2(c2cccnc2)C4)cc1 (some centres not stated)	-4%	-6%	u	-30%	-4%	11µM*
Cc1cccc(C)c1OCc1nc2ccccc2c(=O)n1/N=C/c1c[nH]c2ccccc12	-12%	-7%	-23%	6%	0%	2.8µM*
Cc1ccc(NC(=O)c2ccc(NC(=O)N3CCSc4nc(C)cc(C)c43)cc2)c(Cl)c1	3%	-2%	22%	9%	x	12%
CCCN1CCN(C(=O)c2oc3ccccc3c2NC(=O)COc2ccc(OC)cc2)CC1	22µM*	5%	0%	2%	-2%	13%
C=CCOc1ccc(C=CC(=O)c2c(O)c(OC)c(OC)c(OC)c2OC)cc1	-2%[11.4 µM]	9%[57.1 µM]	-17%	7%	-9%	7.9µM*
COc1cccc(NC(=O)c2cn(C3CCCCC3)c(=O)c3c2c2ccccc2n3C)c1	16%	21%	1%	-18%	x	u
OCCN1CCN(CC(O)COC(c2ccc(F)cc2)c2ccc(F)cc2)CC1 (configuration not stated)	14%	5%	-16%	0%	5%	3.5µM*
COc1cc(-c2nnc(SCC(=O)N3CCOCC3)o2)cc(OC)c1OC	19%[0.0914 µM]	14%[0.0914 µM]	-6%	3%	5%	58%
COc1ccc(/C=C2\N=C3CCCCCN3C2=O)cc1OC	8%	-1%	3%	7%	u	66%
